From PubChem BioAssay AID1063 (University of Pittsburgh Molecular Library Screening Center, 2008) come the findings set out here.

Molecules are shown by their SMILES. Screen size: about 200,000 compounds; about 18,000 (9%) were called active. Cut-off read from the data, not from the text of the source: active = inhibition above about 50%; inactive = the rest. For the sample, actives were picked, then their nearest neighbours and some compounds at random.

The nature of the experiment: antileishmanial activity against promastigotes – primary screen (AID 1063).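 Note: promastigotes grown with compound for 44 hours at 28 °C.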 The settings on record: Leishmania major promastigotes, resazurin fluorescence viability; at 10 µM; active compounds read high. (Resazurin is reduced to fluorescent resorufin, in cell work by metabolically active cells.)
`CCc1ccc(OCC(=O)OCC(=O)c2c(N)n(C)c(=O)n(C)c2=O)cc1`: the inhibition – broadly, the change of the read-out against control, counted positive when it falls – is -8.87% (inactive). Take `CCOc1ccc(Br)cc1S(=O)(=O)N1CCC(C(=O)O)CC1`: the inhibition was -5.93% (inactive). The result for `CCCC1=Nc2cc(C(=O)NCc3ccco3)ccc2Sc2ccccc21` reads 91.3% (active). As to `c1ccc(-c2nc(NCc3ccco3)c3ccccc3n2)cc1`, the inhibition was 66.3% (active). As to `NS(=O)(=O)c1ccc(NC(=S)NC(=O)c2cccnc2)cc1`, the inhibition is -2.35% (inactive). For `Cc1cccc(N(CC(=O)N2CCOCC2)S(C)(=O)=O)c1`, the inhibition is 0.32% (inactive). Take `CCCN(CC(=O)Nc1ccc(C(N)=O)cc1)CC(=O)Nc1ccccc1C`: the inhibition was 7.98% (inactive).

In the case of `CC(C)(C)n1ncc2c(=O)n(Cc3ccc(Cl)cc3)cnc21`, the inhibition is 0.21% (inactive). The result for `Cc1ccc(N(Cc2ccc(C(=O)Nc3ccccc3C(=O)NCc3ccco3)cc2)S(C)(=O)=O)cc1C` reads 61.3% (active); that for `N#Cc1ccc(C(=O)Nc2cccc3cccnc23)c(F)c1`, -0.23% (inactive); that for `O=C(CN1CCN(C(=O)c2cccc(F)c2)CC1)Nc1ccccc1F`, -5.19% (inactive). As for `COc1ccc(-c2cn3ccsc3n2)cc1`, the inhibition is 0.76% (inactive). As for `Cc1cccc(C)c1NC(=O)C1(N(C(=O)c2ccccn2)c2ccc(O)cc2)CCCCC1`, the figure is -0.59% (inactive); as for `CCOC(=O)c1[nH]c2ccc(OC)cc2c1NC(=O)N1CCOCC1`, 2.48% (inactive). For `N#C/C(=C(\O)CCl)c1nnc2n1CCCCC2`, the inhibition is -1.52% (inactive). `CCN1CC(CN(C)Cc2nc(-c3ccc(Cl)cc3)no2)CC1=O` (stereo unspecified): the inhibition is -8.19% (inactive).

In the case of `Cc1cccc(Cn2c(N3CCN(c4ccccc4)CC3)nc3c2c(=O)n(C)c(=O)n3C)c1`, the inhibition is -1.6% (inactive). For the compound `CN1CCN(CCNC(=O)Nc2ccc([N+](=O)[O-])cc2)CC1`, the inhibition was -0.61% (inactive). For the compound `Cc1ccc(NC(=O)CN(C)S(=O)(=O)c2cnc[nH]2)cc1C`, the inhibition was -1.54% (inactive). The result for `Cc1cccc(Nc2nc3c(S(=O)(=O)c4ccccc4)nnn3c3ccccc23)c1C` reads 57.1% (active). Turning to `Cc1ccc(C(=O)OC(C)CN2CCOCC2)cc1` (stereo unspecified), the inhibition is -9.42% (inactive). The result for `CCN(C(=O)COC(=O)/C=C/c1nc2ccccc2s1)C1CCS(=O)(=O)C1` (stereo unspecified) reads -2.12% (inactive); that for `COc1ccc(/C(=N\O)c2nccc3cc(OC)c(OC)cc23)cc1OC`, 3.01% (inactive). Take `CCOC(=O)Cn1c(=O)oc2cc(S(=O)(=O)N(C)Cc3ccco3)ccc21`: the inhibition is 98.7% (active).

Turning to `Cc1ccc(S(=O)(=O)C(C#N)c2nc3ccccc3nc2N2CCCC2)cc1C` (stereo unspecified), the inhibition is -2.26% (inactive). Take `COc1cccc(N(Cc2nnc3n2CCCCC3)C(=O)Nc2ccccc2F)c1`: the inhibition is -3.13% (inactive). `Cc1nc2ccccc2c2oc(C(=O)NCCCN3CCC(C)CC3)cc12`: the inhibition is 24% (inactive). In the case of `Cc1ccc(-n2c(SCC(=O)N3c4ccccc4Sc4ccccc43)nnc2-c2ccncc2)cc1`, the inhibition was 62.6% (active). With `CC1CCCN(CC(O)COc2ccc3c(c2)OCO3)C1` (stereo unspecified), the inhibition was 54.4% (active).

For `Cc1ccc(NC(=O)Nc2nnc(-c3ccncc3)s2)cc1`, the inhibition is 12.8% (inactive). On to `CCn1c(SCc2cc(=O)n3ccsc3n2)nc2ccccc21`, for which the inhibition was -1.53% (inactive). As for `CCN(c1ccccc1)S(=O)(=O)c1ccc(C(=O)Nc2nccs2)cc1`, the figure is 72.2% (active). As for `Cc1ccc2nc(Nc3ncc4c(n3)CC(C)(C)CC4=O)nc(C)c2c1`, the inhibition was 9.71% (inactive). `CCOc1cc(/C=C2/C(=N)N3OC(C)=CC3=NC2=O)ccc1OC`: the inhibition is 2.63% (inactive). As for `CS(=O)(=O)N(CC(=O)N1CCN(Cc2ccccc2)CC1)c1ccc2c(c1)OCCO2`, the inhibition is -0.45% (inactive). For `CCOC(=O)c1c(-c2cccc(N)c2)cn2ccccc12`, the inhibition is 0.87% (inactive). For the compound `COc1ccc(CSc2nc(N3CCOCC3)c3c(c2C#N)CC(C)(C)OC3)cc1`, the inhibition is 66.8% (active). `CCCSC(=S)NC1CCS(=O)(=O)C1` (stereo unspecified): the inhibition is 100% (active).

Consider `O=C(NCCc1ccccc1)C1CCC(Cn2c(=O)c3ccccc3n(Cc3cccnc3)c2=O)CC1` (stereo unspecified), for which the inhibition is 73.5% (active). `CCOC(=O)N1CCN(C(=O)CSc2ccc(Cl)cc2)CC1`: the inhibition is -6.22% (inactive).

Take `CC(C)N(C)C(=O)CCc1nnc(CCc2c[nH]c3ccccc23)o1`: the inhibition was -3.38% (inactive). With `O=C(O)c1cnn2c(C(F)(F)F)cc(-c3ccccc3)nc12`, the inhibition is -4.02% (inactive). For `CCOc1ccc(C(CC(=O)O)NC(=O)C23CC4CC(CC(C4)C2)C3)cc1OC` (stereo unspecified), the inhibition was 3.74% (inactive). As to `CC1(C)CC(=O)c2c(n(S(=O)(=O)c3ccccc3)c3ccc(NS(=O)(=O)c4ccccc4)cc23)C1`, the inhibition was 98.6% (active). Take `CC(NC(=O)C(=O)N/N=C/c1ccc(Cl)cc1)c1ccccc1` (stereo unspecified): the inhibition is 5.89% (inactive).

On to `Cn1c(-c2ccc(F)cc2)cnc1SCC(=O)NNC(=O)Cc1ccccc1`, for which the inhibition was 0.35% (inactive). `CCOc1ccc(N2C(=O)Nc3ccccc3C2(O)C(=O)NCc2ccco2)cc1` (stereo unspecified): the inhibition was -6.71% (inactive). As for `CNC(=S)N/N=C/c1cn(Cc2ccc(C)cc2)c2ccccc12`, the figure is 62.8% (active); as for `Cc1c(CN2CCCC(C(=O)c3cccc(Cl)c3)C2)c(=O)n(-c2ccccc2)n1C` (stereo unspecified), 16.8% (inactive); as for `COc1ccc(C=Nc2cccc3ncccc23)cc1`, -0.39% (inactive). As for `CC(=O)Nc1cccc(OCC(=O)/C=C2\N(C)c3ccccc3C2(C)C)c1`, the inhibition is 48.1% (inactive). With `O=C(COc1ccccc1Cl)Nc1ccc(C(=O)c2ccc(C(=O)O)cc2)cc1`, the inhibition is 0.1% (inactive). With `CC(C)OC(=O)Cn1nc(C(F)(F)F)c2c1CCCC2`, the inhibition was -5.66% (inactive). For `COc1ccc(S(=O)(=O)NCC2CCCN(C(=O)c3occc3C)C2)cc1` (stereo unspecified), the inhibition was -1.89% (inactive). As to `CC(C)CNC(=O)COC(=O)/C=C/c1ccccc1[N+](=O)[O-]`, the inhibition was 4.47% (inactive).

In the case of `CCn1c(O)c(N=NC(=O)c2cccc(S(=O)(=O)N3CCCCC3)c2)c2ccccc21`, the inhibition is 3.18% (inactive). Take `COc1cc(/C=C2\SC(=S)N(Nc3ncc(C(F)(F)F)cc3Cl)C2=O)cc(OC)c1OC`: the inhibition is -11.1% (inactive). Take `CCC(=O)N(Cc1cc2ccccc2[nH]c1=O)c1ccc(OC)cc1`: the inhibition is 11.3% (inactive). The result for `CC1CCN(c2ccc(C(=O)NCc3ccc4c(c3)OCO4)cc2[N+](=O)[O-])CC1` reads 1.95% (inactive); that for `COCCn1c(C)cc(C(=O)COC(=O)/C=C/c2cccc(OC)c2)c1C`, 0.63% (inactive); that for `O=C(CSc1nnnn1-c1ccc(O)cc1)N1N=C(c2ccc3ccccc3c2)CC1c1ccccc1` (stereo unspecified), 99.8% (active).

For `CCOC(=O)c1c(NC(=O)C2CC=CCC2C(=O)O)sc(C)c1CC` (stereo unspecified), the inhibition was 0.64% (inactive). Take `CCOC(=O)/C(C#N)=C/c1cn(CCC(=O)O)nc1-c1ccc(Br)cc1`: the inhibition was -8.02% (inactive). Take `Brc1ccc(CSc2ccc(-c3ccco3)nn2)cc1`: the inhibition is 2% (inactive). On to `O=C(COC(=O)c1cnc(Cl)c(Cl)c1)NCc1ccco1`, for which the inhibition was -5.74% (inactive). For the compound `O=C(NCc1ccco1)c1ccc(NS(=O)(=O)c2cccc([N+](=O)[O-])c2)cc1`, the inhibition was -9.32% (inactive). Consider `CC(C)NC(=S)N1CCN(C(c2ccccc2)c2ccccc2)CC1`, for which the inhibition was 7.72% (inactive). On to `O=C(CSc1nnc(-c2cccs2)n1Cc1ccccc1)N1CCc2ccccc2C1`, for which the inhibition is 83.6% (active). As for `O=C(CN1CCN(C/C=C/c2ccccc2)CC1)Nc1ccc(F)cc1F`, the inhibition was 77.3% (active). As for `O=C(Nc1ccc(N2CCN(C(=O)c3cccs3)CC2)cc1)c1cccnc1Cl`, the figure is 16.4% (inactive).

Turning to `COC(=O)c1ccc(NC(=S)Nc2cccc(C)n2)cc1`, the inhibition was 1.93% (inactive). For the compound `CN(C)S(=O)(=O)Oc1ccccc1C(=O)Nc1ccccc1Cl`, the inhibition is 3.48% (inactive). Take `CCOC(=O)c1ccc(N2C(=O)CC(N3CCN(C(=O)c4ccccc4)CC3)C2=O)cc1` (stereo unspecified): the inhibition is -1.97% (inactive).

`Cc1ccc(OCc2n[nH]c(=S)n2-c2ccccc2)cc1`: the inhibition is 0.68% (inactive). As to `CCN(CC)C(=O)CS(=O)CC(=O)Nc1cc(OCCOC)c(Cl)cc1Cl` (stereo unspecified), the inhibition is 1.34% (inactive). The result for `CCOC(=O)CNc1nc(Cl)nc(Nc2ccccc2)n1` reads 6.65% (inactive); that for `O=C(CC(=O)Nc1ccc(Cl)c(Cl)c1)N/N=C/c1ccc(O)cc1`, 59.3% (active). Turning to `Cc1ccc(-n2c(C)cc(C(=O)CN3C(=O)C(=O)N(C4CCCC4)C3=O)c2C)cc1`, the inhibition is -5.85% (inactive). As to `CC(=O)Cn1ncc(N2CCOCC2)c(Br)c1=O`, the inhibition is 5.25% (inactive). As for `CCSC1=NCCN1S(=O)(=O)c1ccc(F)cc1`, the inhibition was -0.73% (inactive). As for `CN1CCN(C(=O)C2=C[C@H](c3ccc4c(c3)OCO4)C[C@H](OCc3ccc(CO)cc3)O2)CC1`, the figure is 5.67% (inactive); as for `CCN(Cc1ccccc1)S(=O)(=O)c1cc(C(=O)O)ccc1OC`, -8.56% (inactive); as for `COCCN(CCOC)S(=O)(=O)c1ccc(C(=O)Nc2nc3c(s2)CCc2ccccc2-3)cc1`, 78.1% (active). As for `CCN(CC)S(=O)(=O)c1cc([N+](=O)[O-])ccc1N=Nc1c(O)n(C)c2ccccc12`, the inhibition is 65.5% (active). As for `CC(=O)Nc1ccccc1OC(=O)N1CCOCC1`, the inhibition is -2.48% (inactive). The result for `COCCNC(=O)c1ccc(N2CCC3(CC2)OCCO3)c([N+](=O)[O-])c1` reads 73.7% (active); that for `Cc1cc(C)c2nc(-c3cccnc3)cc(C(=O)Nc3ccc(S(=O)(=O)Nc4onc(C)c4C)cc3)c2c1`, -3.47% (inactive). Turning to `CC(C)c1nc2sc3c(c2c(=O)n1N)CC(C)(C)OC3`, the inhibition was -0.56% (inactive). Consider `CC(C)C(=O)Nc1oc(-c2ccccc2)cc1C#N`, for which the inhibition was 0.64% (inactive). As for `COc1ccc(C(=O)Nc2ccc(N3CCC(C)CC3)cc2)cc1Br`, the inhibition is -6.43% (inactive). As for `C=CCn1c(N)c(S(=O)(=O)c2cccs2)c2nc3ccccc3nc21`, the inhibition was 4.67% (inactive). As to `CN(Cc1nc2ccccc2c(=O)[nH]1)Cc1cc(=O)oc2ccc3ccccc3c12`, the inhibition was 14.2% (inactive). On to `N#Cc1c(-c2ccc(F)cc2)nc(-c2ccccc2)[nH]c1=O`, for which the inhibition was 3.06% (inactive). `Fc1ccccc1Cc1ccc(Cl)nn1`: the inhibition is -4.31% (inactive). In the case of `C=CCN(c1ccc(Cl)cc1)S(=O)(=O)c1cccc(C(=O)OCC(=O)N(C)C)c1`, the inhibition is -0.9% (inactive). As for `COc1cccc(OC)c1C(=O)NC(=S)Nc1ccc(N2CCOCC2)c(Cl)c1`, the figure is 21.4% (inactive).
